# Hits are enriched below; roughly 1.1% of the tested compounds scored in any of these assays.
# HTR5A inv ctr: HTR5A inverse agonists in luminescence cell assay, primary screen, counter-screen for OPRM1-OPRD1 heterodimer inverse agonist project, full-deck HTS; 5-hydroxytryptamine receptor 5A (Homo sapiens), P47898; HTR5A cell line, inverse agonism; inhibition, % at 9.3 µM; 340,000 tested, 0.083% active; in the data active = inhibition mostly above about 23%, no sharp cut-off; inactive = mostly below about 18%;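 note: 0% = cells with DMSO and 100% = no-cell wells with DMSO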
# HTR5A ag: HTR5A agonists in luminescence cell assay, primary screen, counter-screen for OPRM1-OPRD1 heterodimer agonist project, full-deck HTS; 340,000 tested, 0.61% active; activation, % at 9.3 µM; cell-based; 5-hydroxytryptamine receptor 5A (Homo sapiens), P47898; in the data active = activation mostly above about 9.5%, no sharp cut-off; inactive = mostly below about 7.6%;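 note: 0% = cells with vehicle only and 100% = reference agonist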
# MOR-DOR inv ag: inverse agonists of MOR-DOR heterodimerization, primary screen, cell-based, luminescence. cell-based MOR-DOR heterodimer luminescence, inverse agonism. inhibition, % at 9.3 µM. 340,000 tested, 0.21% active. AID 504357, 2011; in the data active = inhibition above about 22%, passing the limit was not always enough;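 note: 0% = cells with DMSO and 100% = wells without cells with DMSO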
# Target sequence (P35372 whole entry, looked up): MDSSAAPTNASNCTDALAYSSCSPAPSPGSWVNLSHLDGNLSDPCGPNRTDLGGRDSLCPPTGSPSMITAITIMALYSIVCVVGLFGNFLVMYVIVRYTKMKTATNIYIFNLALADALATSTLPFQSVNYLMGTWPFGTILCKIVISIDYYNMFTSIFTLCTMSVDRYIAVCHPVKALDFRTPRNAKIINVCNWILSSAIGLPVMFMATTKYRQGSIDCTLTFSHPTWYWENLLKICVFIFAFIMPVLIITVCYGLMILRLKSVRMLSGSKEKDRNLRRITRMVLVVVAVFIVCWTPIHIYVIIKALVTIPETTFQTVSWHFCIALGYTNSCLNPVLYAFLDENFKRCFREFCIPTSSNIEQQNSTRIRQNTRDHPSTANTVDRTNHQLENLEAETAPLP
# Target sequence (P41143 whole entry, looked up): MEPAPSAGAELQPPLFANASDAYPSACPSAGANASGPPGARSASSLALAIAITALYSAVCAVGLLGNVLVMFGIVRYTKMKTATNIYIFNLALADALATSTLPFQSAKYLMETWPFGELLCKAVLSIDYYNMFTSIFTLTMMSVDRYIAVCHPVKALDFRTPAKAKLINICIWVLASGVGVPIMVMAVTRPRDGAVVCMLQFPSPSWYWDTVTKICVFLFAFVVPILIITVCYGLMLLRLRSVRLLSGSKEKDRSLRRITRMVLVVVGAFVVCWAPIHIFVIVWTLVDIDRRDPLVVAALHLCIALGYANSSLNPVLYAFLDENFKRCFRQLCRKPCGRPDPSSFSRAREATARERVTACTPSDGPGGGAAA
# MOR-DOR ag: agonists of OPRM1-OPRD1 heterodimerization, primary screen, cell-based, luminescence; cells; AID 504326, 2011; activation, % at 9.3 µM; 340,000 tested, 0.3% active; in the data active = activation above about 18%;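 note: 0% = vehicle-treated cells and 100% = reference agonist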
# Active calls of the source: *.
SMILES,HTR5A inv ctr,HTR5A ag,MOR-DOR inv ag,MOR-DOR ag
OCC1(CCOc2ccccc2)CCN(Cc2ccc(OC(F)F)cc2)CC1,-16,6,-8,2
CC(C)CNS(=O)(=O)c1cc(C(=O)N2CCOCC2)c(Cl)cc1Cl,11,10*,7,-2
CC(C)N(C(=O)[C@H]1C[C@H](CC(=O)NCCCN(C)C)C(=O)N2CCc3c([nH]c4cc(CCC(=O)N(C)C)ccc34)[C@]12C)C(C)C,-8,2,18,-4
Cc1ccc(C)c(NC(=O)C(=O)NCCc2c[nH]c3ccccc23)c1,-20,-1,1,0
COc1ccccc1CC(=O)N1CCN(S(=O)(=O)c2ccccc2)CC1,21,13*,5,-1
COCCn1c(SCC(=O)NCc2ccccc2)nc2ccccc21,-8,3,-21,3
CCOC(=O)c1cc(-c2ccccc2)n(CCC(=O)NC(C)CC)c1C (stereo not given),30,11*,5,-1
CC(C)(C)N(Cc1ccccc1)C(=O)CSc1ncn[nH]1,-12,5,18,-3
Cc1ccc(F)cc1NC(=O)CN1CCN(Cc2ccccc2)CC1,2,0,-4,1
COc1ccc(S(=O)(=O)Cc2ccc(C(=O)N3CCOCC3)o2)cc1,-23,8,9,-2
O=C(Nc1ccccc1F)c1ccc(CNS(=O)(=O)c2cccc(C(F)(F)F)c2)cc1,-29,12*,-26,6
NNc1nc(-c2ccccc2)cc(-c2ccccc2O)n1,28,-10,20,-4
Cc1ccc2nc(N(CCN(C)C)C(=O)c3ccc4c(c3)OCCO4)sc2c1,-40,14*,13,-2
COc1cc(C(=O)COC(=O)c2cccs2)cc(OC)c1OC,5,-1,11,-2
O=C1Nc2ccccc2C1(c1ccccc1)c1ccccc1,-64,39*,-170,29*
CCCCC(=O)OCC(=O)Nc1cccc(S(=O)(=O)NC2=NCCCCC2)c1,-3,1,22,-4
CCCCOc1cccc(C2C(C(=O)c3ccc(C)o3)=C(O)C(=O)N2Cc2ccco2)c1 (stereo not given),-47,13*,6,-1
S=C(Nc1ccc(Cl)c(Cl)c1)NC1CCN(Cc2ccccc2)CC1,-23,12*,-135,23*
COCCn1c(SCC(=O)NCc2ccc(F)cc2)nc2ccccc21,-24,13*,1,0
Cc1cc(-n2c(SCC(=O)NCc3cccs3)nc3n[nH]c(C)c3c2=N)ccc1Cl,-23,12*,-12,2
NCCc1c(-c2ccccc2)n(-c2ccccc2)c2ccccc12,-10,14*,-42,8
CCN(CC)C(=O)[C@H]1C[C@H](CC(=O)NCCCN(C)C)C(=O)N2CCc3c([nH]c4cc(CCC(=O)N(C)C)ccc34)[C@]12C,-17,5.0*,14,-3
CCC(C)N(C(=O)CSc1nnc(C)n1C)C1CCS(=O)(=O)C1 (stereo not given),13,-5,22,-4
C[C@@H](OC(=O)N(C)Cc1ccccc1)[C@H]1O[C@]2(C)CCCC[C@H]1O2,-1,2,16,-3
COc1ccc(NC(=O)Nc2cccc3c2O[C@H](CN(C)S(=O)(=O)c2c(C)noc2C)[C@@H](C)CN([C@H](C)CO)C3=O)cc1,-39,10*,4,-1
SMILES,HTR5A inv ctr,HTR5A ag,MOR-DOR inv ag,MOR-DOR ag
CCN(CC)C(=O)c1[nH]cnc1C(=O)Nc1ccon1,3,-1,7,-1
CCOC(=O)N1CCN(C(=O)CCn2c(=S)[nH]c3ccccc3c2=O)CC1,1,-3,14,-3
CCOc1cc(C(=O)O/N=C(\N)c2ccc([N+](=O)[O-])cc2)cc(OCC)c1OCC,-41,13*,-55,11
CCC(=O)N1CCc2cc(S(=O)(=O)N3CCCCCC3)ccc21,-9,13*,26,-5
O=C(CC(Cc1ccccc1)C(=O)O)Nc1ccccc1 (stereo not given),-1,0,18,-4
Cc1nn(-c2ccccc2)c(N)c1N=Nc1ccc(Cl)cc1,-30,11*,-6,1
Cc1cc(N2CCN(c3ccccc3)CC2)nc(NCc2ccccc2)n1,-4,-3,11,-2
Cc1nc2ccccc2c2oc(C(=O)Nc3ccc4c(c3)OCCO4)cc12,-18,7,-1,0
O=C(NC1CCCCC1)NC1(C(=O)NCCCN2CCOCC2)CCCCC1,-4,11*,11,-2
Cc1cc(-n2c(SCC(=O)Nc3ccc(F)c(F)c3)nc3n[nH]c(C)c3c2=N)ccc1Cl,-40,9.8*,-34,6
O=C(CCn1c(=S)[nH]c2ccccc2c1=O)N1CCCCC1,-35,9.4*,13,-2
O=c1[nH]c(-c2ccccc2F)nc2c1sc(=S)n2Cc1ccccc1,-12,4,-12,2
CN1OC[C@@H]2CN(Cc3cc(Cl)cc(Cl)c3)[C@H](c3cccc(-c4ccccc4)c3)C[C@@H]21,7,-2,13,-3
Brc1ccc2c(c1)CN1CCCC1=N2,5,-1,18,-4
CC1Nc2ncnc(N3CCN(c4ccccc4)CC3)c2N(Cc2ccc(Br)cc2)C1=O (stereo not given),69*,-25,71*,-13
CCN(C(=O)CSc1ncccc1C(=O)OC(C)C)c1cccc(C)c1,-13,11*,5,-1
O=C(Nc1ccccc1Cl)C1Cc2ccccc2O/C1=N\O (stereo not given),-2,1,8,-2
Cc1cc(NC(=O)COC(=O)c2oc3c(ccc4ccccc43)c2C)no1,-1,0,-30,5
O=C(CSc1nc2ccccc2c(=O)n1-c1ccccc1F)Nc1ccc2c(c1)CCC2,11,-4,4,-1
COc1cccc(/C=C(/C(=O)OCC(=O)NC2CCCCCCC2)c2ccccc2)c1,-5,2,-17,3
Cc1nn(-c2ccccc2)c(N)c1N=Nc1ccccc1,-13,0,-15,3
O=C(Nc1ccccc1Cl)NC1(C(=O)NCCCN2CCOCC2)CCCCC1,-46,-1,8,-1
CCOc1ccc(-n2nnnc2SCC(=O)c2ccccc2)cc1,9,13*,-6,1
COc1ccc(-n2nnnc2SCC(=O)c2cccc(OC)c2)cc1,14,-1,1,0
Cc1cccc(N(Cc2ccccc2)C(=O)CCl)c1,-181,65*,-368,67*
Cc1cc(C)cc(NC(=O)C(=O)NCCc2c[nH]c3ccccc23)c1,-37,14*,-28,5
Cc1ccc(C2C(C#N)=C(N)N(c3cccnc3)C3=C2C(=O)CCC3)c(C)c1 (stereo not given),10,1,-19,4

# Source: PubChem (The Scripps Research Institute Molecular Screening Center)
